We go through 15 compounds from PubChem BioAssay.

As usually defined, the inhibition is the drop in the measured response relative to a control, in per cent.

In assay [1] the test system is TRPC4 beta (transient receptor potential cation channel C4), mouse. The experiment in a line: activators of mouse TRPC4 channel, confirmation, cell-based, Fluo4 calcium, HEK293 TRPC4beta/mu-opioid, duplicates, 10 µM (AID 2426;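 active = fluorescence ratio normalized to control raised more than 50% in primary screen plus both repeat runs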;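 for activation: percent rise of integrated ratio over buffer wells lacking compound which define 0%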). The note with it: Fluo4 calcium fluorescence, at 10 µM; active compounds read high.
Assay [2] has as its system transient receptor potential cation channel C4 beta (TRPC4), mouse. The assay can be described thus: activators of mouse TRPC4 channel, confirmation, cell-based, second round, Fluo4, HEK293 TRPC4beta/mu-opioid, 1 µM (AID 2461;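 active = primary screen active and over 50% activation in each of two duplicate runs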;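 for activation: 0% = wells without test compound as baseline of integrated fluorescence ratio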). The following applies: Fluo4 calcium fluorescence, at 1 µM; active compounds read high.
Assay [3] relates to TRPC4 (transient receptor potential cation channel C4 beta), mouse. The experiment in a line: positive allosteric modulators of mouse TRPC4, confirmation, cell-based, second round, Fluo-4, HEK293 TRPC4beta/mu-opioid, 1 µM (AID 2554;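 active = primary screen hit whose fluorescence ratio, in both repeats, exceeds the weak agonist control mean by 3 SD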). The note with it: DAMGO EC20, Fluo-4 calcium flux, at 1 µM; active compounds read high.
For assay [4], the system named is TRPC4 beta (transient receptor potential cation channel C4), mouse. The assay can be described thus: positive allosteric modulators of mouse TRPC4, confirmation, cell-based, Fluo-4, HEK293 TRPC4beta/mu-opioid (AID 2555;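 active = primary screen hit whose calcium fluorescence ratio, in both repeats, exceeds the weak agonist control mean by 3 SD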). The note with it: DAMGO EC20, Fluo-4 calcium flux, at 10 µM; active compounds read high. (In general: Calcium flux is commonly read through the fluorescence of an indicator in the cells.)

The target in assay [5] is Short transient receptor potential channel 4 (Mus musculus) (UniProt Q9QUQ5). The experiment in a line: inhibitors of mouse TRPC4 channel, confirmation, cell-based, Fluo4, HEK293 TRPC4beta/mu-opioid (AID 2636;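 active = calcium signal cut by more than 3 SD below the full-agonist control yet still positive, in both repeats and the earlier primary screen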). The note with it: DAMGO, Fluo4 calcium flux, at 10 µM; active compounds read high.
Chain of Short transient receptor potential channel 4 (Mus musculus) (Q9QUQ5 whole entry, looked up): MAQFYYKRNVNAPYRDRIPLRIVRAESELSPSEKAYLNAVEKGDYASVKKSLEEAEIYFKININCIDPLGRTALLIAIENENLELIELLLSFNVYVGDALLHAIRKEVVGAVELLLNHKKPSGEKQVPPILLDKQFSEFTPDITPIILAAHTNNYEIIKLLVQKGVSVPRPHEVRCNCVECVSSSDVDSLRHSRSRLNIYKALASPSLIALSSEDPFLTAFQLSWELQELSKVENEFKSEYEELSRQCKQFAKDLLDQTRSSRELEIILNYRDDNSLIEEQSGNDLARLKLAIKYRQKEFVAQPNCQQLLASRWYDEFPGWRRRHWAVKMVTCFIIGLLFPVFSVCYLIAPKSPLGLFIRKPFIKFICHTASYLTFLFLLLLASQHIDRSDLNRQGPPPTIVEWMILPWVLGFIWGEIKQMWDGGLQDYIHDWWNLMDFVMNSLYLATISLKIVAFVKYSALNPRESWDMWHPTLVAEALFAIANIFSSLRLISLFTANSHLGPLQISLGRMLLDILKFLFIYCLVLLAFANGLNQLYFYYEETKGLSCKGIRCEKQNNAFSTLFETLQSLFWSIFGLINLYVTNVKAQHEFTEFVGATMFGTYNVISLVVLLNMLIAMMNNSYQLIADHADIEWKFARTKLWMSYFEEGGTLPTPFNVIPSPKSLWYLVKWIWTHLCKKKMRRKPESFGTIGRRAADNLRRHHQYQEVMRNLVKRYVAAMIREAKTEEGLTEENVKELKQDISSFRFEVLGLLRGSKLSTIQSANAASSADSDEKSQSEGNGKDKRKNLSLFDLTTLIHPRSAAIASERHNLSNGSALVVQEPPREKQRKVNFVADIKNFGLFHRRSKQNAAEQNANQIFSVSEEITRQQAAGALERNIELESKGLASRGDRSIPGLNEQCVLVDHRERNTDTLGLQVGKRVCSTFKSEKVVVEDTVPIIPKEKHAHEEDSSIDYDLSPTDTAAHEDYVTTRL
Assay [6] has the same target. The assay can be described thus: inhibitors of mouse TRPC4 channel, confirmation, cell-based, second round, Fluo4, HEK293 TRPC4beta/mu-opioid, 1 µM (AID 2637;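 active = calcium signal ratio cut to more than 3 SD under the fully stimulated control mean yet still positive, in both repeats and the primary screen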;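 for inhibition: percent of integrated ratio relative to wells lacking test compound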). The note with it: Fluo4 calcium flux, DAMGO, at 1 µM; active compounds read high.
For assay [7] the target is unchanged. The assay can be described thus: TRPC4 positive allosteric modulators, dose response, cell-based, HEK293 TRPC4/mu-opioid, Fluo-4 calcium, EC20 DAMGO (AID 434941;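 active = earlier screen potentiator hit that boosts the TRPC4 ion channel at some dose, with a dose response; inactive = no potentiation, no dose response, or not a prior hit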;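 note: calcium entry triggered by an EC20 dose of DAMGO at the co-expressed mu-opioid receptor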).
The target in assay [8] is Short transient receptor potential channel 6 (Mus musculus) (UniProt Q61143). The assay can be described thus: inhibition of mouse TRPC6 channel, confirmation, selectivity assay for TRPC4 inhibitor project, cell-based, HEK293, membrane potential dye, duplicate (AID 434948;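 active = active in primary screen and both duplicates, each dropping signal beyond three positive-control SD with fluorescence still positive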). The note with it: HEK293 TRPC6, membrane potential dye fluorescence, at 10 µM, stimulated with maximal-effect acetylcholine; active compounds read high.
Chain of Short transient receptor potential channel 6 (Mus musculus) (Q61143 whole entry, looked up): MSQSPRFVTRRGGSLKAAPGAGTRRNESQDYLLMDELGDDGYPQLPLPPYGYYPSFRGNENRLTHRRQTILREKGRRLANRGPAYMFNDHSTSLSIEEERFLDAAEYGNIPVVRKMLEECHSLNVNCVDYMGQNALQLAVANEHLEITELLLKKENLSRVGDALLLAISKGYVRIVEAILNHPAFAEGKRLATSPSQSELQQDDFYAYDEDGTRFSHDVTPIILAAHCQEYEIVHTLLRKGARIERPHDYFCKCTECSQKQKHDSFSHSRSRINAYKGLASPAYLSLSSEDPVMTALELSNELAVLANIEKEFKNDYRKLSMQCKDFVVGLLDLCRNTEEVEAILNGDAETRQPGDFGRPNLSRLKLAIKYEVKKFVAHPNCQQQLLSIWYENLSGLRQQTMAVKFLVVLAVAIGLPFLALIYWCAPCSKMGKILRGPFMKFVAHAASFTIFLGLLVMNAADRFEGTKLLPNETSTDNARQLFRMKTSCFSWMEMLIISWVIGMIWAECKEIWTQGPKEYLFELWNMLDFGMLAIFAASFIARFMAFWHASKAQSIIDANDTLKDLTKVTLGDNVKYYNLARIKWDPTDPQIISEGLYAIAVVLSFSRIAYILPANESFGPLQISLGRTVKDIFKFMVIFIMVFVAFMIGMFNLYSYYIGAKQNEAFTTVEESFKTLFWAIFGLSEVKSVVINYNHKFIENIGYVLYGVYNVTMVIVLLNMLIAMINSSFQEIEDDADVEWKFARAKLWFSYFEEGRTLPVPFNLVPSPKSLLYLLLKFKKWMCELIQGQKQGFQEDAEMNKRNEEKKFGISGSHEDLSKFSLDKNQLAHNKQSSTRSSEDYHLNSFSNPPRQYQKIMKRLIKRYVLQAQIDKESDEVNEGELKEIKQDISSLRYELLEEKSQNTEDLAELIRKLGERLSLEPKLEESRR

Assay [9] shares this target. The experiment in a line: activation of mouse TRPC6 channel, confirmation, selectivity assay for TRPC4 activator project, cell-based, HEK293, membrane potential dye, duplicate (AID 434950).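 For activation: 0% = buffer only wells and 100% = acetylcholine maximal-effect wells.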 The note with it: HEK293 TRPC6, membrane potential fluorescence, at 10 µM; active compounds read high.
Assay [10] shares this target. The experiment in a line: TRPC6 potentiation by TRPC4 potentiator hits, confirmation, selectivity assay for TRPC4 potentiator project, HEK293 cells, membrane potential dye, duplicate (AID 434952;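 active = compound raising the membrane signal above positive-control mean plus 3 SD in both repeats, and a primary screen hit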). The note with it: HEK293 TRPC6, membrane potential dye fluorescence, at 10 µM, maximal acetylcholine added after compound; active compounds read high.
Assay [11] addresses Short transient receptor potential channel 4 (Mus musculus) (UniProt Q9QUQ5). The assay can be described thus: calcium flux activators in TRPC4/5HT1a cells, counter-screen for TRPC4 activator project, cell-based, second counter screen, HEK293 TRPC4/5HT1a, Fluo-4 (AID 434977;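 active = calcium signal rise above buffer-control mean plus 5 SD in both duplicates, and also a hit in the primary screen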;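 for activation: plate controls were assay buffer for no effect and maximal serotonin response for full effect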). The following applies: Fluo-4 calcium flux, at 10 µM; active compounds read high.
Assay [12] in a line: calcium flux inhibitors in TRPC4/5HT1a cells, confirmation, counter-screen for TRPC4 inhibitor project, cell-based, second counter screen, HEK293 TRPC4/5HT1a, Fluo-4 (AID 434978;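 active = primary screen active whose calcium signal fell more than 3 SD beyond the full-serotonin control mean in both duplicate plates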;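 for outcome: serotonin given first at submaximal then at maximal dose after compound preincubation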). The note with it: Fluo-4 calcium flux, at 10 µM, serotonin added to trigger calcium flux; active compounds read high.
Assay [13] deals with TRPC4 (mouse), co-expressed with 5HT1a in HEK293. The assay can be described thus: calcium flux potentiators in TRPC4/5HT1a cells, confirmation, counter-screen for TRPC4 potentiator project, cell-based, second counter screen, HEK293 TRPC4/5HT1a, Fluo-4 (AID 434979;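 active = signal rise over 3 SD above mean of control wells given weak agonist, in both repeats and first screen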). The note with it: Fluo-4 calcium flux, at 10 µM, serotonin added at its EC20 dose; active compounds read high.
A short description of assay [14]: calcium flux activation in mu-opioid HEK293 cells, confirmation, counter-screen for TRPC4 activator project, cell-based, HEK293 mu-opioid receptor line (AID 449723;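 active = hit in primary screen, with calcium signal over 5 SD above buffer well mean in both duplicates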;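 note: counter screen cells carry the mu-opioid receptor alone and lack TRPC4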). The note with it: Fluo-4 calcium fluorescence, at 10 µM; active compounds read high.
Assay [15] can be described thus: calcium flux enhancement in mu-opioid HEK293 cells, confirmation, counter-screen for TRPC4 allosteric potentiator project, cell-based, HEK293 mu-opioid receptor line (AID 449724;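 active = calcium signal rise more than 3 SD above the low-dose agonist control mean, in both duplicate plates and the primary screen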;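 note: HEK293 cells carrying mu-opioid receptor only with no TRPC4 channel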). The note with it: Fluo-4 calcium flux, at 10 µM, compound added before EC20 DAMGO stimulus; active compounds read high.

Each structure is given as a SMILES string. For part of these data: Entries with a potency or affinity are not part of this list. The source made the active and inactive calls.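 Rule for the calls, unless noted: active = membrane potential signal rise above negative control mean plus 3 SD in both duplicates, also active in the earlier TRPC4 screen; inactive = the rest.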

Take `Cc1onc(-c2ccccc2)c1C(=O)NNC(=S)NC(=O)c1ccc(Cl)cc1Cl`: the activation in assay [1] is 274% (active); in assay [2], 81% (active); in [9] it was 28% (active); in [11], 142% (active); in assay [14], 96.9% (active). In addition, the outcome in assay [3], in [4], in [5], in [6], in [7] and in assay [8] was inactive. Moreover, the result in [10], in assay [12], in assay [13] and in [15] was inactive.
Consider `CCNC(=S)N1CCC(C(O)(c2ccccc2)c2ccccc2)CC1`, for which the figures for the activation in [1] and in [9] were 117% (active) and 41.5% (active), respectively. Moreover, the outcome in [2], in [3], in assay [4], in [6], in assay [7] and in [8] was inactive. For the same compound, the result in assay [10], in assay [11], in assay [12], in assay [13], in assay [14] and in [15] was inactive. In addition, the inhibition in assay [5] is 96% (active).
On to `Cc1onc(-c2ccccc2)c1C(=O)NNC(=S)NC(=O)c1ccc(F)cc1`, for which the activation in assay [1] was 201% (active); in assay [9], 27.5% (active); in assay [11] it was 110% (active); in [14], 58.7% (active). The result in assay [2], in [3], in assay [4], in [5], in assay [6] and in [7] was inactive. Moreover, the compound was called inactive in assay [8], in assay [10], in assay [12], in assay [13] and in [15].
Consider `Cc1onc(-c2ccccc2)c1C(=O)NNC(=S)NC(=O)c1ccc(Br)cc1`, for which the figures for the activation in assay [1], in assay [11] and in [14] were 263% (active), 190% (active) and 70.7% (active), respectively. Besides, the result in assay [2], in [3], in assay [4], in assay [5], in assay [6] and in [7] was inactive. Besides, the call in [8], in [9], in assay [10], in assay [12], in [13] and in assay [15] was inactive.
For `CC1CN(C(=O)c2ccc(NS(=O)(=O)c3ccc(C(C)(C)C)cc3)cc2)CC(C)O1` (stereo not given), the activation is 63% (active) in [1], 39.5% (active) in assay [9], 30.9% (active) in assay [11] and 16.1% (active) in [14]. In addition, the outcome in assay [2], in assay [3], in assay [4], in assay [5], in [6] and in [7] was inactive. The outcome in assay [8], in assay [10], in assay [12], in [13] and in assay [15] was inactive.
As for `Cc1ccc(OCC(=O)NNC(=S)NC(=O)C(C)(C)C)c(Br)c1`, the activation was 120% (active) in assay [1], 24% (active) in [9], 90.9% (active) in [11] and 19.6% (active) in [14]. Besides, the outcome in [2], in assay [3], in [4], in assay [5], in [6] and in [7] was inactive. Also, the compound was called inactive in assay [8], in assay [10], in [12], in assay [13] and in assay [15].
Take `Cc1ccc(S(=O)(=O)Nc2cccc(C(=O)NCC(c3ccccc3)N(C)C)c2)cc1F` (stereo not given): the activation in assay [1] was 84% (active); in [9], 37.5% (active). The result in [2], in assay [3], in assay [4], in assay [5], in assay [7] and in [8] was inactive. Moreover, the result in assay [10], in [11], in assay [12], in assay [13], in assay [14] and in assay [15] was inactive. For the same compound, the inhibition in assay [6] was 78% (active).
For `CN(C)/C=C1\C(=O)N(c2ccc([N+](=O)[O-])cc2)N=C1c1ccccc1`, the values for the activation in [1] and in assay [11] were 76% (active) and 68.6% (active), respectively. For the same compound, the outcome in [2], in [3], in assay [4], in [6], in assay [7] and in assay [8] was inactive. Besides, the call in [9], in assay [10], in assay [13], in [14] and in assay [15] was inactive. Besides, the inhibition is 85% (active) in assay [5] and -1.74% (active) in [12].
As to `NC(=Nc1ccccc1)Nc1ccccc1`, the activation in assay [1] is 224% (active); in assay [9] it was 51% (active); in assay [11] it was 94.2% (active); in assay [14] it was 64.1% (active). The outcome in [2], in assay [3], in assay [4], in assay [5], in assay [6] and in assay [7] was inactive. Moreover, the compound was classed as inactive in assay [8], in assay [10], in assay [12], in [13] and in [15].
Take `CC(C)(C)C(=O)NC(=S)NNC(=O)C(c1ccccc1)c1ccccc1`: the activation in assay [1] was 286% (active); in assay [9], 46% (active); in assay [11], 158% (active); in assay [14], 119% (active). Further, the result in [2], in assay [3], in [4], in [5], in assay [6] and in assay [7] was inactive. Moreover, the compound was classed as inactive in assay [8], in assay [10], in assay [12], in [13] and in assay [15].
Turning to `Cc1ccccc1C(=O)NNC(=S)NC(=O)c1ccc(Cl)cc1Cl`, the activation in assay [1] was 293% (active); in assay [9] it was 35% (active); in assay [11], 182% (active); in assay [14] it was 84.2% (active). Also, the result in [2], in assay [3], in assay [4], in assay [5], in [6] and in [7] was inactive. Also, the call in assay [8], in assay [10], in assay [12], in assay [13] and in assay [15] was inactive.
In the case of `O=C(NCc1ccccc1)C1=C[C@H](c2ccc3c(c2)OCO3)C[C@H](OCc2ccc(CO)cc2)O1`, the activation in assay [1] was 142% (active); in assay [11], 115% (active). Also, the outcome in assay [2], in assay [3], in assay [4], in assay [5], in assay [6] and in assay [7] was inactive. For the same compound, the compound was called inactive in assay [8], in assay [9], in assay [10], in assay [13], in assay [14] and in assay [15]. Moreover, the inhibition in [12] is 18.1% (active).
As to `O=c1c2cc(Br)ccc2nc(-c2ccc(Cl)cc2)n1O`, the figures for the activation in assay [1], in assay [11] and in assay [14] were 268% (active), 102% (active) and 31.7% (active), respectively. Besides, the outcome in assay [2], in assay [3], in assay [4], in assay [5], in [6] and in assay [7] was inactive. The result in assay [8], in assay [9], in [10], in assay [12], in [13] and in assay [15] was inactive.
Turning to `CN1C2C=C(N(CCc3c[nH]c4ccccc34)C(=O)c3ccc(Cl)cc3)CC1CC2` (stereo not given), in assay [1], the activation was 130% (active). Moreover, the result in assay [2], in assay [3], in [4], in assay [5], in assay [7] and in [8] was inactive. Also, the result in [9], in assay [10], in assay [11], in assay [12], in [13] and in assay [14] was inactive. In addition, in [15], the outcome was inactive. The inhibition in [6] is 80% (active).
In the case of `CCOC(=O)C1(CC2CC2)CCN(Cc2ccc(O)c(Cl)c2)CC1`, the outcome in [1], in assay [2], in [3], in [4], in [7] and in assay [8] was inactive. The outcome in assay [10], in assay [11], in assay [12], in [13], in assay [14] and in assay [15] was inactive. Besides, the inhibition in assay [5] was 97% (active); in assay [6], 63% (active). The activation in [9] is 82% (active).
